Data published in PubChem BioAssay (Tox21).
Where “and” joins values, the source holds several entries; their conditions need not be identical. Identical values can stand only once. Inconclusive results are not listed. Some structures have more than one record in an assay (separate samples or runs), and their calls can disagree. Calls of active or inactive are those of the source. The call rests on the fitted dose curve; in most records, active means well fitted curve in the direction sought with a large enough effect in the repeat runs; inconclusive means weak or mixed curves; inactive means no such curve, though single readings can be large; an effect the other way counts as inactive or inconclusive.

Assays:
[1] = Human pregnane X receptor (PXR) small molecule agonists, qHTS cell viability counter screen (AID 1346977); further: nearly all actives have a fitted effect of over 50% in size; further: potency means the concentration at half of the fitted maximal effect
Method in brief: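 Tox21 qHTS format; PXR-Luc HepG2, 2,000/well, charcoal-stripped FBS 5%. Cpd exposure 24hr. Read: CellTiter-Fluor fluorescence, multiplexed with luciferase.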

[2] = Caspase-3/7 induction in HepG2 cells by small molecules, qHTS assay (AID 1346978); further: nearly all actives have a fitted effect of over 15% in size; further: potency means the concentration at half of the fitted maximal effect
Method in brief: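 Wild-type HepG2 cells, 2,000/well, settled 5 hr at 37 C and 5% CO2, then compound-treated for 17 hr; caspase-3/7 activity read by luminescent Caspase-Glo 3/7 after 30 min at room temperature.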

[3] = Caspase-3/7 induction in CHO-K1 cells by small molecules, qHTS cell viability counter screen (AID 1346979); further: nearly all actives have a fitted effect of over 35% in size; further: potency means the concentration at half of the fitted maximal effect
Method in brief: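 CellTiter-Fluor viability check, qHTS format: wild-type CHO-K1, 16hr compound treatment, 1hr reagent incubation, fluorescence read.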

[4] = Caspase-3/7 induction in CHO-K1 cells by small molecules, qHTS assay (AID 1346980); further: nearly all actives have a fitted effect of over 15% in size; further: potency means the concentration at half of the fitted maximal effect
Method in brief: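 Wild-type CHO-K1 cells exposed to compounds for 17hr at 37 C, 5% CO2. Caspase-3/7 activity then measured by Caspase-Glo 3/7 luminescence after 30min at room temperature.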

[5] = biological target: Voltage-gated inwardly rectifying potassium channel KCNH2 (Homo sapiens) (UniProt Q12809); assay: Human Ether-a-go-go-Related Gene (hERG) channel small molecule antagonists: fluorescence cell-based qHTS assay (AID 1671200); further: nearly all actives have a fitted effect of over 50% in size; further: potency means the concentration at half of the fitted maximal effect;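 on activity change, negative = inhibition: hERG-expressing U2OS cells given a thallium stimulus after FluxOR II dye loading; series mostly up to about 77 µM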
Method in brief: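 Kinetic two-minute fluorescence traces, sampled at 1 s, were collected following thallium stimulus of U2OS cells (1000 per well) that had been cultured overnight at 37 C and loaded with FluxOR II.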

[6] = Caspase-3/7 induction in HepG2 cells by small molecules, qHTS cell viability counter screen (AID 1346981); further: nearly all actives have a fitted effect of over 30% in size; further: potency means the concentration at half of the fitted maximal effect; on activity change, negative = cytotoxicity: series mostly up to about 92 µM
Method in brief: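 Wild-type HepG2 cells (2,000/well) were allowed to settle for 5 hr at 37 C, 5% CO2, then dosed with compounds in DMSO by pin transfer. After 16 hr at 37 C, CellTiter-Fluor was added and fluorescence read 1 hr later.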

[7] = biological target: Nuclear receptor subfamily 1 group I member 2 (Homo sapiens) (UniProt O75469); assay: Human pregnane X receptor (PXR) small molecule agonists, qHTS assay (AID 1346982); further: nearly all actives have a fitted effect of over 35% in size; further: potency means the concentration at half of the fitted maximal effect
Method in brief: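 PXR-Luc HepG2 cells (CYP3A4 promoter-driven luciferase) were seeded in medium with 5% charcoal-stripped FBS, left 5 hr at 37 C, then exposed to compounds in DMSO for 24 hr. Luminescence was read after ONE-Glo addition.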

[8] = biological target: Cytochrome P450 2C19 (Homo sapiens) (UniProt P33261); assay: Cytochrome P450 Family 2 Subfamily C Member 19 (CYP2C19) small molecule antagonists: luciferase reporter qHTS assay (AID 1671197); further: nearly all actives have a fitted effect of over 65% in size; further: potency means the concentration at half of the fitted maximal effect; on activity change, negative = inhibition: series mostly up to about 120 µM
Method in brief: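 P450-Glo CYP2C19 screening system; proluciferin substrate; DMSO compound stocks; 10 min RT preincubation; NADPH regeneration, 1 h at 37C; luciferin detection reagent, 20 min RT; luminescence as RLU.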

[9] = biological target: Cytochrome P450 2C9 (Homo sapiens) (UniProt P11712); assay: Cytochrome P450 Family 2 Subfamily C Member 9 (CYP2C9) small molecule antagonists: luciferase reporter qHTS assay (AID 1671198); further: nearly all actives have a fitted effect of over 50% in size; further: potency means the concentration at half of the fitted maximal effect; on activity change, negative = inhibition: series mostly up to about 120 µM
Method in brief: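 P450-Glo proluciferin substrate with CYP2C9 enzyme; 10 min RT preincubation, then NADPH regeneration 1 h at 37C; luciferin detection reagent 20 min RT, luminescence in relative luminescence units.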

[10] = biological target: Cytochrome P450 3A4 (Homo sapiens) (UniProt P08684); assay: Cytochrome P450 Family 3 Subfamily A Member 4 (CYP3A4) small molecule antagonists: luciferase reporter qHTS assay (AID 1671201); further: nearly all actives have a fitted effect of over 50% in size; further: potency means the concentration at half of the fitted maximal effect; on activity change, negative = inhibition: series mostly up to about 120 µM
Method in brief: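 Proluciferin-to-luciferin conversion by CYP3A4, NADPH-regenerated, 1 h RT; luminescence read as RLU. Ketoconazole as control.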

[11] = biological target: Cytochrome P450 2D6 (Homo sapiens) (UniProt P10635); assay: Cytochrome P450 Family 2 Subfamily D Member 6 (CYP2D6) small molecule antagonists: luciferase reporter qHTS assay (AID 1671196); further: nearly all actives have a fitted effect of over 50% in size; further: potency means the concentration at half of the fitted maximal effect; on activity change, negative = inhibition: series mostly up to about 120 µM
Method in brief: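 CYP2D6 enzyme–substrate mix was held with compound for 10 min at room temperature, then NADPH regeneration solution was added and the reaction ran 1 h at room temperature. Luciferin product was detected by luminescence after 20 min with detection reagent.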

[12] = biological target: Cytochrome P450 1A2 (Homo sapiens) (UniProt P05177); assay: Cytochrome P450 Family 1 Subfamily A Member 2 (CYP1A2) small molecule antagonists: luciferase reporter qHTS assay (AID 1671199); further: nearly all actives have a fitted effect of over 50% in size; further: potency means the concentration at half of the fitted maximal effect; on activity change, negative = inhibition: series mostly up to about 120 µM
Method in brief: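 Human CYP1A2 activity measured with a P450-Glo proluciferin substrate; compounds in DMSO preincubated 10 min at room temperature with enzyme-substrate mix, then NADPH regeneration system added for 1 h. Luciferin detection reagent, 20 min, luminescence read.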

[13] = biological target: Nuclear receptor subfamily 1 group I member 2 (Homo sapiens) (UniProt O75469); assay: CYP3A4 induction through human pregnane X receptor (PXR) by small molecules, qHTS assay (AID 1346984); further: nearly all actives have a fitted effect of over 40% in size
Method in brief: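 DPX-2 cells (HepG2 co-transfected with PXR and CYP3A4 promoter-luciferase) treated with compounds 24 h at 37C; luciferin-IPA CYP3A4 substrate 3uM final added for 3 h, then One-Glo; luminescence read. qHTS format.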

[14] = biological target: Nuclear receptor subfamily 1 group I member 2 (Rattus norvegicus) (UniProt Q9R1A7); assay: Rat pregnane X receptor (rPXR) activation by small molecules, qHTS assay (AID 1346983); settings: rPXR luciferase reporter cells, One-Glo luminescence, 24 h; stronger effect = higher value; further: nearly all actives have a fitted effect of over 20% in size
Method in brief: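 Cell-based rPXR activation assay: rPXR cells, 2,000 per well, rested 5hr at 37 C, then exposed to compounds in DMSO for 24 hr at 37 C. Luciferase activity read by One-Glo luminescence after 30 min at room temperature.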

[15] = biological target: Nuclear receptor subfamily 1 group I member 2 (Homo sapiens) (UniProt O75469); assay: Human pregnane X receptor (PXR) activation by small molecules, qHTS assay (AID 1346985); further: nearly all actives have a fitted effect of over 40% in size
Method in brief: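 DPX-2 cells (HepG2 co-transfected with a PXR response element and a CYP3A4-promoter luciferase construct) were seeded at 2,000 per well, rested 5 hr at 37C, then exposed to DMSO-dissolved compounds for 24 hr. Activation was read as luciferase luminescence.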
On the % scale 0 is the no-effect control and ±100 the full control effect.

Cytochrome P450 1A2 (Homo sapiens), sequence (P05177 whole entry, looked up): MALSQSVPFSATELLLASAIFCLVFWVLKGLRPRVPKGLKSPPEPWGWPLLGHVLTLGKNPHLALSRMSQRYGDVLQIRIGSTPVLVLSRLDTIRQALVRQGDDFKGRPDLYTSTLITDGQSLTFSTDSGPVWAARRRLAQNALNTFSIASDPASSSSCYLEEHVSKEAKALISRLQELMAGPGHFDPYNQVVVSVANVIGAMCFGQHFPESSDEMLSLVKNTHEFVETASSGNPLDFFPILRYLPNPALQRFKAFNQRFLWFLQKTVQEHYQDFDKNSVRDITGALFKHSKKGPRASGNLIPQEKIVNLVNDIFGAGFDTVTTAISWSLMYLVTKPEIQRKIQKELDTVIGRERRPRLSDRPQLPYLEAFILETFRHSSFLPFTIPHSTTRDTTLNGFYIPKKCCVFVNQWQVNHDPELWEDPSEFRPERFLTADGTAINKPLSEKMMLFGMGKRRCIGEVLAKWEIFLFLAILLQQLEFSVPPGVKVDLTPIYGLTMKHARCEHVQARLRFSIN
Cytochrome P450 2D6 (Homo sapiens), sequence (P10635 whole entry, looked up): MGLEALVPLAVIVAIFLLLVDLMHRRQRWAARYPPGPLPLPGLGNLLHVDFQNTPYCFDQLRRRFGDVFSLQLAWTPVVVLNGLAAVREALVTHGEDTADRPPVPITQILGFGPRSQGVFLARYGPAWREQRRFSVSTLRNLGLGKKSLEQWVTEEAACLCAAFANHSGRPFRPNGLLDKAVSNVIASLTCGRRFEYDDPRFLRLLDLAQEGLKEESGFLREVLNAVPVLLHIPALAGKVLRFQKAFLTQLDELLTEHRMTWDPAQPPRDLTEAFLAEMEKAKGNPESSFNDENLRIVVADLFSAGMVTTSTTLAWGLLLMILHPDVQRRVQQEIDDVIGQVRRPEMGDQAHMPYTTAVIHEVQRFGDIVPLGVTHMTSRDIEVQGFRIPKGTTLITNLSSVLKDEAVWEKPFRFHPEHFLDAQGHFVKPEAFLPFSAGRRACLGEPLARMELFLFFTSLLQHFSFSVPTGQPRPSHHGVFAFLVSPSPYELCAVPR
Voltage-gated inwardly rectifying potassium channel KCNH2 (Homo sapiens), sequence (Q12809 whole entry, looked up): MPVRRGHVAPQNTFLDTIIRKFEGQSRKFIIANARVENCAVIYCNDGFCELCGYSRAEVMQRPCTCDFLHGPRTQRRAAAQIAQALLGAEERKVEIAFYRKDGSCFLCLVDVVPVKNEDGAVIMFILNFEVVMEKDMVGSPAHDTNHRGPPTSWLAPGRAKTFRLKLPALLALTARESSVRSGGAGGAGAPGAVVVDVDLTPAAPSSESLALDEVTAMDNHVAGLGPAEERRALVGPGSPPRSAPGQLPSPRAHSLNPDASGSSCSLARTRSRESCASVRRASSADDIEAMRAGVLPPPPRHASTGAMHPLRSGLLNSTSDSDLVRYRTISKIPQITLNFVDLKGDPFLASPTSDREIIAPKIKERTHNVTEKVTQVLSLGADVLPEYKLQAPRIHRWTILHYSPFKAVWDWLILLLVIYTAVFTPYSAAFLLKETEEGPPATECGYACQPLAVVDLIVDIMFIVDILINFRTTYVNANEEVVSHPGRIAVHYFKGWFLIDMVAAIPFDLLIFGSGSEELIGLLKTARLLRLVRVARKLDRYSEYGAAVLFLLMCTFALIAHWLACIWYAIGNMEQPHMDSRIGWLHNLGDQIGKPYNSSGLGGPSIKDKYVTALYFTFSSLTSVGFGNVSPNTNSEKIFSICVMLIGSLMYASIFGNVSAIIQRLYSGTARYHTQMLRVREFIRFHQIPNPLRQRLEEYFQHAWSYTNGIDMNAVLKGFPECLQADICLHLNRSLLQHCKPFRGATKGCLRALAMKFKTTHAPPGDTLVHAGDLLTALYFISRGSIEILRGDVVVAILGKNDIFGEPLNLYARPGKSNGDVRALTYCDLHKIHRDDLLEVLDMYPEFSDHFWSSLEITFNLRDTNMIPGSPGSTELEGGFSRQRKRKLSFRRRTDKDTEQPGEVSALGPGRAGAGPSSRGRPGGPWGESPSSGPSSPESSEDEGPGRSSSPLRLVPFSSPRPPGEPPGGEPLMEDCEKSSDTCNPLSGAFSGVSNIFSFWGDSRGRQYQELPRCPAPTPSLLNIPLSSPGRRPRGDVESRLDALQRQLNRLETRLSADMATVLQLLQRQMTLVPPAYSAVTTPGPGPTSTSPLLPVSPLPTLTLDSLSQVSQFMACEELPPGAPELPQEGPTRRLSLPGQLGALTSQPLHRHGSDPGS
Cytochrome P450 2C9 (Homo sapiens), sequence (P11712 whole entry, looked up): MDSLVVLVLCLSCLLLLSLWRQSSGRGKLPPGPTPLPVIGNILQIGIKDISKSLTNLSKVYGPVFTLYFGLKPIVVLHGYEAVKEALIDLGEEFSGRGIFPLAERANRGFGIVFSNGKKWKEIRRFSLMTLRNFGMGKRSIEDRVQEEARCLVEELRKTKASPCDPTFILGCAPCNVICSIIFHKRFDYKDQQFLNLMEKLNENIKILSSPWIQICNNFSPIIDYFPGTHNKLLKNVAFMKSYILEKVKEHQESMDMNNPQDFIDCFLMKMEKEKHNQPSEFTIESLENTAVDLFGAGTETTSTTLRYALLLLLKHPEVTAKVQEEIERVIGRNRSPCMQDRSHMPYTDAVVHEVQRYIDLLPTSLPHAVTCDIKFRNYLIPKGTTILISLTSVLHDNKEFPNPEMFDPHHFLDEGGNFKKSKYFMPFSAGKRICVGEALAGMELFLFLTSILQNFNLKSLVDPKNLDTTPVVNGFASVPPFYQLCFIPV
Nuclear receptor subfamily 1 group I member 2 (Rattus norvegicus), sequence (Q9R1A7 whole entry, looked up): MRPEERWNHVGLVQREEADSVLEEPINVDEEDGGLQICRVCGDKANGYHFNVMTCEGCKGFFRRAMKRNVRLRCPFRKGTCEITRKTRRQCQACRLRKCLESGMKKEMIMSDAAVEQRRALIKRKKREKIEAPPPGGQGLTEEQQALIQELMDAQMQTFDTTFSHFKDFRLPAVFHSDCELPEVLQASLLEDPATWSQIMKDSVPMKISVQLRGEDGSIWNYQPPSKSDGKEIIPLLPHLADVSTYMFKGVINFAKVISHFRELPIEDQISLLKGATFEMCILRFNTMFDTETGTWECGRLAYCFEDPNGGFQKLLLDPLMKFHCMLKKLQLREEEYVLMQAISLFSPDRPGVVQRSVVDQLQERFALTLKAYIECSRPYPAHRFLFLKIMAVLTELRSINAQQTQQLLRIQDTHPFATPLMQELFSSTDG
Nuclear receptor subfamily 1 group I member 2 (Homo sapiens), sequence (O75469 whole entry, looked up): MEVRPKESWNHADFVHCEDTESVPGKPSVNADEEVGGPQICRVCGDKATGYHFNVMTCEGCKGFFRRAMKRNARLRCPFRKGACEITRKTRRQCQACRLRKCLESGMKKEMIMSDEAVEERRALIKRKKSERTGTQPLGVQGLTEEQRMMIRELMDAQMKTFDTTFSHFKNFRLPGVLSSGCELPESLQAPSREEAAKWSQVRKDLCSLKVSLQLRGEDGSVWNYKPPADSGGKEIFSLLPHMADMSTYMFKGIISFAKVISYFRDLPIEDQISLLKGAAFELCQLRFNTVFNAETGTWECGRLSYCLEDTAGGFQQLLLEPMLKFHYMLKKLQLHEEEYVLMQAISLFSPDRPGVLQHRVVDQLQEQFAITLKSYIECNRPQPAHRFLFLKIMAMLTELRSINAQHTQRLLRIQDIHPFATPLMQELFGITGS
Cytochrome P450 3A4 (Homo sapiens), sequence (P08684 whole entry, looked up): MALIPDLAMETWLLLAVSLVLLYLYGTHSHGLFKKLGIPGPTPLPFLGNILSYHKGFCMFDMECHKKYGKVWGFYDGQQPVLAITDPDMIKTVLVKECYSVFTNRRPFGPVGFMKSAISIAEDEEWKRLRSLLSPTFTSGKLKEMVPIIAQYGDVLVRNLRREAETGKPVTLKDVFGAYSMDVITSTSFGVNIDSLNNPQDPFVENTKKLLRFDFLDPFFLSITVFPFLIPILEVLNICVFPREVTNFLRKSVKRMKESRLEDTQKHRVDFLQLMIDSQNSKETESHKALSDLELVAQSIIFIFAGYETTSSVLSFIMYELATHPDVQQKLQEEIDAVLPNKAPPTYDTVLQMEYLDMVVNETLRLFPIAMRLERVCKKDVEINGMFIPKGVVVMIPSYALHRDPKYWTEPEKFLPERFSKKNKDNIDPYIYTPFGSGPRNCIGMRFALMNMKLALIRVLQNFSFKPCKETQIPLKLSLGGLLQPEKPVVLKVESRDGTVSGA
Cytochrome P450 2C19 (Homo sapiens), sequence (P33261 whole entry, looked up): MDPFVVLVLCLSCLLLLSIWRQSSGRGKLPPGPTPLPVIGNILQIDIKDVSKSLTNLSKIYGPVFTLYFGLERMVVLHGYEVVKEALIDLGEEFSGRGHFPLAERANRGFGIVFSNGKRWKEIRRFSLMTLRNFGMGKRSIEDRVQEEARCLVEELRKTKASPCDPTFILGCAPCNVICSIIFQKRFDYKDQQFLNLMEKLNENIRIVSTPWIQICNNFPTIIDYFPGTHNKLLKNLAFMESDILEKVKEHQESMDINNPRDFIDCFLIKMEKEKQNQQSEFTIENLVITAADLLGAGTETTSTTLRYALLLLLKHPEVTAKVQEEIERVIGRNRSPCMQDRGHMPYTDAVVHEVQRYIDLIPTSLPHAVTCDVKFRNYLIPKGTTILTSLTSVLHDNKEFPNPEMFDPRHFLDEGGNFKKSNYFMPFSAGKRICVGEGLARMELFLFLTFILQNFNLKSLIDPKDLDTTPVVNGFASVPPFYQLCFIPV

CCC(C)[O-].CCC(C)[O-].CCOC(=O)/C=C(/C)[O-].[Al+3]
inactive: Potency [1] | Potency [2] | Potency [3] | Potency [4] | Potency [5]

CCCCCC/C=C\CCCCCCCC(=O)O
inactive: Potency [1] | Potency [2] | Potency [4] | Potency [6] | Potency [7] | Potency [5] | Potency [10]
active: Potency [8] 50.2 µM | Potency [9] 71 µM

Clc1ccnc(Cl)n1
inactive: Potency [1] | Potency [2] | Potency [3] | Potency [6] | Potency [7] | Potency [11] | Potency [8] | Potency [9] | Potency [5] | Potency [10]

OC/C=C/CO
active: Potency [11] 17.8 µM
inactive: Potency [1] | Potency [2] | Potency [3] | Potency [6] | Potency [7] | Potency [8] | Potency [9] | Potency [5] | Potency [10]

S=C([S-])NCCNC(=S)[S-].S=C([S-])NCCNC(=S)[S-].[Mn+2].[Zn+2]
active: Potency [7] 5.31 µM | Potency [8] 4.36 µM | Potency [9] 3.09 µM | Potency [12] 15.5 µM
inactive: Potency [1] | Potency [2] | Potency [4] | Potency [6] | Potency [5] | Potency [10]

CCC(CC)(CC(=O)Nc1cccc(/C=C/c2nc(C3CCC3)cs2)c1)C(=O)O
inactive: Potency [1] | Potency [2] | Potency [6] | Potency [13] | Potency [8] | Potency [5]
active: Potency [7] 23.7 µM | Potency [9] 27.5 µM | Potency [12] 24.5 µM

CC(C)(C)c1ccc(C(O)CCCN2CCC(C(O)(c3ccccc3)c3ccccc3)CC2)cc1 (stereo not drawn)
active: Potency [2] 11.9 µM | Potency [3] 11.9 µM
inactive: Potency [1] | Potency [7] | Potency [8] | Potency [10]

CCOc1ccc2ccccc2c1C(=O)N[C@@H]1C(=O)N2[C@@H]1SC(C)(C)[C@@H]2C(=O)O
inactive: Potency [1] | Potency [2] | Potency [3] | Potency [6] | Potency [7] | max activation [14] -0.231% | Potency [13] | Potency [15] | Potency [11] | Potency [8] | Potency [9] | Potency [5] | Potency [10]

CCN(CC)C(=O)c1cc(S(=O)(=O)Cc2ccccc2)c(N2CCC(c3ccccc3)CC2)cc1N(CC)CCN(C)C
active: Potency [1] 13.5 µM | Potency [2] 19.1 µM | Potency [3] 21.4 µM | Potency [6] 17 µM | Potency [7] 3.4 µM | Potency [11] 8.84 µM | Potency [5] 1.72 µM | Potency [10] 0.125 µM

COc1cc2nc(N3CCN(C(=O)c4ccco4)CC3)nc(N)c2cc1OC
inactive: caspase activation [2] 12.8% [at 19 µM] | activity change, negative = cytotoxicity [6] -12% [at 19 µM] | activation [7] 6.3% [at 19 µM] | activity change, negative = inhibition [11] -17.8% [at 23.6 µM] | activity change, negative = inhibition [8] 16.3% [at 23.6 µM] | activity change, negative = inhibition [12] 1.24% [at 23.6 µM] | activity change, negative = inhibition [5] -1.36% [at 15.8 µM] | activity change, negative = inhibition [10] 135% [at 23.6 µM]
active: Potency [1] 11.6 µM

CCC(CC)C(C)CCOC(C)=O (stereo not drawn)
inactive: Potency [1] | Potency [2] | Potency [3] | Potency [6] | Potency [7] | Potency [8] | Potency [12] | Potency [5] | Potency [10]

CCCCC/C=C\C/C=C\CCCCCCCC(=O)O
inactive: Potency [1] | Potency [2] | Potency [6] | max activation [14] -4.54% | Potency [13] | Potency [15] | Potency [12] | Potency [5]
active: Potency [3] 60.1 µM | Potency [7] 60.1 µM | Potency [11] 31.2 µM | Potency [9] 35 µM and 31.7 µM | Potency [10] 39.9 µM
22.1 µM (active) and inactive: Potency [8]

C=CC(=O)OCCOC(=O)C=C
inactive: Potency [1] | Potency [2] | Potency [4] | Potency [6] | Potency [7] | Potency [11] | Potency [8] | Potency [9] | Potency [5] | Potency [10]

Nc1ccc(C(=O)O)c(O)c1
inactive: Potency [1] | Potency [2] | Potency [3] | Potency [6] | Potency [7] | max activation [14] -0.56% | Potency [13] | Potency [15] | Potency [11] | Potency [8] | Potency [9] | Potency [5] | Potency [10]

Fc1ccc(C(c2ccc(F)cc2)N2CCNCC2)cc1
active: Potency [11] 2.19 µM
inactive: Potency [1] | Potency [2] | Potency [3] | Potency [6] | Potency [7] | Potency [8] | Potency [9] | Potency [12] | Potency [10]

CC(C)(C)C1CCC(=O)CC1
inactive: Potency [1] | Potency [2] | Potency [3] | Potency [6] | Potency [7] | Potency [11] | Potency [9] | Potency [5] | Potency [10]
active: Potency [8] 7.96 µM

CCCCCCCCCCCCOC(=O)c1ccc(O)cc1
inactive: Potency [1] | Potency [5]
active: Potency [2] 54.9 µM | Potency [4] 61.6 µM | Potency [7] 27.5 µM | Potency [11] 11.3 µM | Potency [8] 4.02 µM | Potency [9] 4.52 µM | Potency [12] 12.7 µM | Potency [10] 35.9 µM

c1ccc(C(O[C@@H]2CCCN(CCc3ccc4c(c3)OCO4)C2)c2ccccc2)cc1
active: Potency [1] 61.1 µM | Potency [8] 35.6 µM | Potency [9] 17.8 µM | Potency [12] 39.9 µM | Potency [5] 0.977 µM
inactive: Potency [2] | Potency [4] | Potency [7]
